According to the supplement of paper PMC10849652:
About 7,900 targets were measured; listed, in parts, are those with a hit and a random draw of the rest. About 0.6% of all pairs of compound and target were hits.

Experiments:
Assay in all cases: log2 fold change, soluble protein after heating vs DMSO (PISA); higher = thermal stabilisation; K562 cells, 10 uM, 30 min; active = over 0.2 and 3.5 SD of the protein, either way, in both replicates (recomputed)
erlotinib = compound: C#Cc1cccc(Nc2ncnc3cc(OCCOC)c(OCCOC)cc23)c1 [erlotinib]
How it was run: (§1)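 Quantification of soluble protein used TMTpro 16plex LC-MS/MS, with channel sums equalised. Samples were the supernatant after 21,000xg for 90 min of pooled aliquots from K562 cells (2×10^6 cells/mL) treated with 10 μM compound for 30 min, heated for 3 min over 48°C-58°C, and extracted in PBS with 0.5% NP-40 at 4°C. Values, from duplicates, describe thermal stability against control samples on a log2 fold-change scale.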

[1] = compound: C/C(=N\NC(=O)C1=CC(=CC=C1)S(=O)(=O)N2CCOCC2)/C3=C(C=CC(=C3)Cl)O
How it was run: as §1

[2] = compound: C1=CC(=C(C=C1Cl)C2=NC3=NC=CN=C3C(=N2)NC4=CC=NC=C4)F
How it was run: as §1

[3] = compound: C1=CC(=CC=C1C2=NC3=C(N2)C=C(C=C3)C(=O)N)OC4=CC=C(C=C4)Cl
How it was run: as §1

[4] = compound: C1=CC2=C(C=CC(=C2)/C=C\3/C(=O)NC(=NCC4=CC=CS4)S3)N=C1
How it was run: as §1

[5] = compound: C1=CC2=NC=CN=C2C=C1/C=C/3\C(=O)NC(=O)S3
How it was run: as §1

[6] = compound: C1=CC=C(C=C1)C2=NC(=C(N2)C3=CC=NC=C3)C4=CC(=C(C=C4)Cl)O
How it was run: as §1

[7] = compound: C1=CC=C2C(=C1)C3=NNC4=CC=CC(=C43)C2=O
How it was run: as §1

[8] = compound: C1CCN(C1)C(=O)NC2=CC=CC(=C2)NC3=NC=C(C(=N3)NCCC4=CN=CN4)Br
How it was run: as §1

[9] = compound: C1CN(CCC1(CC2=CC=C(C=C2)Cl)N)C3=NC=NC4=C3C=CN4
How it was run: as §1

IRAK-1-4 Inhibitor I = compound: C1COCCN1CCN2C3=CC=CC=C3N=C2NC(=O)C4=CC(=CC=C4)[N+](=O)[O-] [IRAK-1-4 Inhibitor I]
How it was run: as §1

ibrutinib = compound: C=CC(=O)N1CCC[C@@H](n2nc(-c3ccc(Oc4ccccc4)cc3)c3c(N)ncnc32)C1 [ibrutinib]
How it was run: as §1

[10] = compound: CC(=O)c1cnc2ccc(-c3cc(Cl)c(O)c(Cl)c3)nc2c1N[C@H]1CC[C@H](CN(C)C)CC1
How it was run: as §1

ralimetinib = compound: CC(C)(C)Cn1c(N)nc2ccc(-c3[nH]c(C(C)(C)C)nc3-c3ccc(F)cc3)nc21 [ralimetinib]
How it was run: as §1

[11] = compound: CC(C)(O)CC(=O)NCCn1ccc2ncnc(Nc3ccc(Oc4cccc(C(F)(F)F)c4)c(Cl)c3)c21
How it was run: as §1

[12] = compound: CC(C)C1=C2N=C(C=C(N2N=C1)NCC3=CC=CC=C3)NCCCCCCN
How it was run: as §1

[13] = compound: CC(C)C[C@@H](C=O)NC(=O)[C@H](CC(C)C)NC(=O)[C@H](CC(C)C)NC(=O)OCc1ccccc1
How it was run: as §1

pinometostat = compound: CC(C)N(C[C@H]1O[C@@H](n2cnc3c(N)ncnc32)[C@H](O)[C@@H]1O)[C@H]1C[C@@H](CCc2nc3cc(C(C)(C)C)ccc3[nH]2)C1 [pinometostat]
How it was run: as §1

[14] = compound: CC1=C(C(CC(=O)N1)C2=CC=C(C=C2)C(F)(F)F)C(=O)NC3=C(C=C4C(=C3)C=NN4)F
How it was run: as §1

[15] = compound: CC1=C(C2=C(C=C1)C(=O)C3=CC=CC=C3N2CCCN)C
How it was run: as §1

Measured: log2 fold change

CTSH (UniProt P09668)
inactive: erlotinib 0.015 | [1] -0.054 | [2] 0.052 | [3] 0 | [4] -0.062 | [5] 0.048 | [6] 0.022 | [7] -0.011 | [8] 0.047 | [9] 0.057 | IRAK-1-4 Inhibitor I 0.009 | ibrutinib 0.034 | [10] 0.005 | ralimetinib 0.104 | [11] 0.005 | [12] -0.142 | [13] -0.016 | pinometostat -0.06 | [14] 0.009 | [15] -0.043

DDX11 (UniProt Q96FC9)
Sequence of UniProt Q96FC9 (Q96FC9 whole entry, looked up): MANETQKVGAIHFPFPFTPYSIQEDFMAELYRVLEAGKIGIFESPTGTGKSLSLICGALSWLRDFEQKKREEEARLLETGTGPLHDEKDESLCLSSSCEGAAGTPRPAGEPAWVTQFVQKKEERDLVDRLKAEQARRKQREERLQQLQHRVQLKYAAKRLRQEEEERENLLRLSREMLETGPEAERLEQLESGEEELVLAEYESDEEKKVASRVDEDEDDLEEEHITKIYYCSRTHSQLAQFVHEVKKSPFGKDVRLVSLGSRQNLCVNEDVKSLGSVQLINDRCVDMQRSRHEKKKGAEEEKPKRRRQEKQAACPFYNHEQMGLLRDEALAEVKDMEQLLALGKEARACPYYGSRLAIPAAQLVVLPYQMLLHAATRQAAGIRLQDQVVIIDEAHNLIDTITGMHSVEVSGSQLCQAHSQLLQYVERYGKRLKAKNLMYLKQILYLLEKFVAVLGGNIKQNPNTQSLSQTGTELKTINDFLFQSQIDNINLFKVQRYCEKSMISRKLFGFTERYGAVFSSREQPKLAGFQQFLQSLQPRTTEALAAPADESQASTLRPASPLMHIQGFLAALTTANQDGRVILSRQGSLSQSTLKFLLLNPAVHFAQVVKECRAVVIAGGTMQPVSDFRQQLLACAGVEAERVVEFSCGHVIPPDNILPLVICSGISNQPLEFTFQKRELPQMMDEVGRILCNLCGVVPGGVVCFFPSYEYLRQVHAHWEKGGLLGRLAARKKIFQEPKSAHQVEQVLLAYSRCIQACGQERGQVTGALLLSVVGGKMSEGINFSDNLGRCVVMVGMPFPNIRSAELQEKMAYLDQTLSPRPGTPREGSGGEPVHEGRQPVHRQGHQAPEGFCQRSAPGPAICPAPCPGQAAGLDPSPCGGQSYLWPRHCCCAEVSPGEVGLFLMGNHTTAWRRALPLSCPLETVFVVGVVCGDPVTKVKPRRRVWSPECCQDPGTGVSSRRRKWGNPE
inactive: erlotinib 0.019 | [1] -0.041 | [2] 0.087 | [3] 0.005 | [4] 0.029 | [5] 0.034 | [6] 0.215 | [7] -0.027 | [8] 0.032 | [9] 0.072 | IRAK-1-4 Inhibitor I 0.152 | ibrutinib 0.001 | [10] -0.119 | ralimetinib -0.033 | [11] -0.003 | [12] 0.022 | [13] 0.09 | pinometostat -0.316 | [14] -0.02 | [15] 0.023

EXOC1 (UniProt Q9NV70)
Sequence of UniProt Q9NV70 (Q9NV70 whole entry, looked up): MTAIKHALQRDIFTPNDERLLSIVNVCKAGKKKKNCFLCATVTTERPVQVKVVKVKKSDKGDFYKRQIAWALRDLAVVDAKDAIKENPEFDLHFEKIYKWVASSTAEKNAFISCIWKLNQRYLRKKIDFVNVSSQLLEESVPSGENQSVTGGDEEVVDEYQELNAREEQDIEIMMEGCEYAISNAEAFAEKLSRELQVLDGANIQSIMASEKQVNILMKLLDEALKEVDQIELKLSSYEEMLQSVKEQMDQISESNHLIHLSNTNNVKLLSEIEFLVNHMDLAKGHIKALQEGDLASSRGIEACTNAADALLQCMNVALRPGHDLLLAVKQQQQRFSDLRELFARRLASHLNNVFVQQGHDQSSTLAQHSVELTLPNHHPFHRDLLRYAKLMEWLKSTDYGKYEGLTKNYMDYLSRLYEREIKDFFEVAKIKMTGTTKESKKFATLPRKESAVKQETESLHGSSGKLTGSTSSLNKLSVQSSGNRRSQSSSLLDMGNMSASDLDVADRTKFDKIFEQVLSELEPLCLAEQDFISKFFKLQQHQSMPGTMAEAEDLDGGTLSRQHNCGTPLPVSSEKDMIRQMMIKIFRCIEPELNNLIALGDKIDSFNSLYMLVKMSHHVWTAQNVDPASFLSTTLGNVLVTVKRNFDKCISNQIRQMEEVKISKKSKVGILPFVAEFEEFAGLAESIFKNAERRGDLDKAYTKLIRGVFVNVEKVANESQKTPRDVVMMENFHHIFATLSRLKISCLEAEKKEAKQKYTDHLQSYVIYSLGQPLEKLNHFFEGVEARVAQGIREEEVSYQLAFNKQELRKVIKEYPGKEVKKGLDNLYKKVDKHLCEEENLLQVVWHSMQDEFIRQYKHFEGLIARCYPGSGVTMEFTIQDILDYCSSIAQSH
inactive: erlotinib 0.057 | [1] 0.163 | [2] -0.104 | [3] -0.05 | [4] 0.17 | [5] 0.013 | [6] 0.051 | [7] 0.054 | [8] -0.044 | [9] -0.073 | IRAK-1-4 Inhibitor I -0.085 | ibrutinib -0.015 | [10] -0.033 | ralimetinib 0.112 | [11] -0.151 | [13] 0.018 | pinometostat 0.214 | [14] 0.052 | [15] 0.071
active: [12] -0.419

EEF1A1 (UniProt P68104)
inactive: erlotinib -0.083 | [1] 0.119 | [2] 0.051 | [3] 0.062 | [4] -0.062 | [5] -0.343 | [6] 0.195 | [7] 0.135 | [8] -0.055 | [9] 0.122 | IRAK-1-4 Inhibitor I 0.133 | ibrutinib 0.121 | [10] 0.05 | ralimetinib 0.133 | [11] -0.052 | [12] -0.037 | [13] -0.019 | pinometostat -0.028 | [14] 0.01 | [15] -0.178

EED, A0A5F9ZI63
inactive: erlotinib 0.056 | [1] 0.049 | [2] -0.04 | [3] 0.028 | [4] -0.1 | [5] 0.05 | [6] -0.036 | [7] -0.033 | [8] 0.032 | [9] 0.012 | IRAK-1-4 Inhibitor I -0.032 | ibrutinib -0.012 | [10] -0.041 | ralimetinib 0.042 | [11] 0.053 | [12] 0.05 | [13] 0.03 | pinometostat 0.052 | [14] -0.001 | [15] 0.145

EEA1 (UniProt Q15075)
inactive: erlotinib 0 | [1] -0.016 | [2] 0.046 | [3] 0.003 | [4] 0.01 | [5] 0.046 | [6] -0.046 | [7] -0.031 | [8] 0.009 | [9] 0.05 | IRAK-1-4 Inhibitor I 0.037 | ibrutinib 0.002 | [10] 0.02 | ralimetinib -0.068 | [11] 0.013 | [12] 0.025 | [13] -0.022 | pinometostat -0.041 | [14] 0.001 | [15] -0.004

EIF3J (UniProt O75822)
Sequence of UniProt O75822 (O75822 whole entry, looked up): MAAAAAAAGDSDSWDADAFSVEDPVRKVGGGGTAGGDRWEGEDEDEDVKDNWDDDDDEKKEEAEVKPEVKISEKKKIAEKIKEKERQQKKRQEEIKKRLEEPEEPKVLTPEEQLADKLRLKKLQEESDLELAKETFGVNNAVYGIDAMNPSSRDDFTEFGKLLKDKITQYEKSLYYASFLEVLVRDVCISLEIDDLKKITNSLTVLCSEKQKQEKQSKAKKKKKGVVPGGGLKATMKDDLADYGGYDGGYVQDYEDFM
inactive: erlotinib 0.056 | [1] -0.004 | [2] 0.068 | [3] -0.033 | [4] 0.012 | [5] 0.048 | [6] 0.101 | [7] 0.021 | [8] 0.009 | [9] -0.01 | IRAK-1-4 Inhibitor I 0.118 | ibrutinib -0.031 | [10] 0.035 | ralimetinib 0.093 | [11] -0.031 | [12] -0.007 | [13] -0.079 | pinometostat -0.007 | [14] -0.019 | [15] -0.025

EHD2 (UniProt Q9NZN4)
Sequence of UniProt Q9NZN4 (Q9NZN4 whole entry, looked up): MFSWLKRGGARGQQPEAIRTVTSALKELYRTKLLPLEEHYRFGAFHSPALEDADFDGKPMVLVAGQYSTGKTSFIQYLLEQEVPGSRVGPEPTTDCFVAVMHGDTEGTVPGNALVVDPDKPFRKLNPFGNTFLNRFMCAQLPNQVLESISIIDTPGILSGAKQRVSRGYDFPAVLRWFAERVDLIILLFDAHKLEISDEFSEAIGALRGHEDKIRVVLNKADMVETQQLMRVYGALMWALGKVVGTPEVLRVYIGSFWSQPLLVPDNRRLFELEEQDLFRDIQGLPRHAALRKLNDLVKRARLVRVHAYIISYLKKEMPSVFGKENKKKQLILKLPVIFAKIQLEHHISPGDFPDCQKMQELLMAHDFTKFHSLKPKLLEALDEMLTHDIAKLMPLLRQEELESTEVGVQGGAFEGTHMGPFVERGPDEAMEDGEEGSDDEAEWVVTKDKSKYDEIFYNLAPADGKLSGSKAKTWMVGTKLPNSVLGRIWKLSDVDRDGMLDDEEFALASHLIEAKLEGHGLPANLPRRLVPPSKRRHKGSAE
inactive: erlotinib -0.044 | [1] 0.025 | [2] 0.013 | [3] -0.077 | [4] 0.007 | [5] -0.01 | [6] -0.003 | [7] 0.01 | [8] -0.008 | [9] 0.041 | IRAK-1-4 Inhibitor I 0.009 | ibrutinib 0.008 | [10] -0.038 | ralimetinib 0.003 | [11] -0.033 | [12] 0.002 | [13] 0.036 | pinometostat -0.044 | [14] 0.003 | [15] 0.001

EXOC4 (UniProt Q96A65)
Sequence of UniProt Q96A65 (Q96A65 whole entry, looked up): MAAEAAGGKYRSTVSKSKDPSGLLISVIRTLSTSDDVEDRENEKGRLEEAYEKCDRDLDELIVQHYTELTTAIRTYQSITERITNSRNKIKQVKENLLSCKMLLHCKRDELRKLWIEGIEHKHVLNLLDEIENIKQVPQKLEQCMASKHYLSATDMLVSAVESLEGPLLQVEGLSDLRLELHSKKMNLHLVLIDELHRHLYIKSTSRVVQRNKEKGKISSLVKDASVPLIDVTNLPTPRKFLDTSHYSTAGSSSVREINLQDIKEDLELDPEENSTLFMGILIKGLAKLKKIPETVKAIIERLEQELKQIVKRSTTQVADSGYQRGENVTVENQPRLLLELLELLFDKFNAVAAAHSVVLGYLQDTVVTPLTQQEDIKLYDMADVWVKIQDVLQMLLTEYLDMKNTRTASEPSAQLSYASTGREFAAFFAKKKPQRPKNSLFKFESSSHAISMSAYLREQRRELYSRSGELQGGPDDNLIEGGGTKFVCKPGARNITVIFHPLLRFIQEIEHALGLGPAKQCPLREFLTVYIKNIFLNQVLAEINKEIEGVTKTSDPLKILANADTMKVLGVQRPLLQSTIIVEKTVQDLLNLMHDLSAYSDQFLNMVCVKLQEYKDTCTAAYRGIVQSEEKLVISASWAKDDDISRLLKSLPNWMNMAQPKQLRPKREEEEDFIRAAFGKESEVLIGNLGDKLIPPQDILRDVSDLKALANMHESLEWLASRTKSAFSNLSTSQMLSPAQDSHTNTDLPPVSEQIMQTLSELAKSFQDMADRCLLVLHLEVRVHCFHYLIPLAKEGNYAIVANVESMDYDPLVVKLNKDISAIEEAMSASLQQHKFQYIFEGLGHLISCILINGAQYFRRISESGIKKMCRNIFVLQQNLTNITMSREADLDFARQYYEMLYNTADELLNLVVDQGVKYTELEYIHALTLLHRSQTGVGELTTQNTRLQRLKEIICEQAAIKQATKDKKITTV
inactive: erlotinib 0.131 | [1] 0.159 | [2] 0.044 | [3] -0.071 | [4] 0.09 | [5] 0.033 | [6] -0.036 | [7] -0.018 | [8] -0.02 | [9] -0.083 | IRAK-1-4 Inhibitor I -0.123 | ibrutinib -0.028 | [10] -0.007 | ralimetinib 0.024 | [11] -0.099 | [13] 0.04 | pinometostat 0.143 | [14] 0.035 | [15] -0.01
active: [12] -0.442

EIF4G1 isoform 8 (UniProt Q04637)
inactive: erlotinib -0.092 | [1] 0.128 | [2] -0.065 | [3] 0.011 | [4] -0.036 | [5] -0.089 | [6] -0.099 | [7] -0.246 | [8] -0.197 | [9] -0.28 | IRAK-1-4 Inhibitor I -0.124 | ibrutinib -0.148 | [10] -0.3 | ralimetinib 0.057 | [11] -0.053 | [12] -0.387 | [13] 0.046 | pinometostat 0.149 | [14] 0.096 | [15] 0.018

DOHH (UniProt Q9BU89)
inactive: erlotinib -0.001 | [1] -0.102 | [2] -0.046 | [3] 0 | [4] 0.083 | [5] -0.183 | [6] 0.064 | [7] 0.038 | [8] -0.051 | [9] 0.026 | IRAK-1-4 Inhibitor I 0.127 | ibrutinib 0.137 | [10] 0.103 | ralimetinib 0.004 | [11] 0.244 | [12] 0.045 | [13] -0.106 | pinometostat 0.011 | [14] 0.02 | [15] 0.189

DMAC1 (UniProt Q96GE9)
Sequence of UniProt Q96GE9 (Q96GE9 whole entry, looked up): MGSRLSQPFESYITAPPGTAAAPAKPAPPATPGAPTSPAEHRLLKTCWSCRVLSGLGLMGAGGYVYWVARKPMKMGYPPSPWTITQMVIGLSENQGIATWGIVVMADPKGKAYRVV
inactive: erlotinib 0.041 | [1] 0.076 | [2] 0.128 | [3] -0.002 | [4] 0.059 | [5] -0.004 | [6] -0.04 | [7] -0.021 | [8] 0.008 | [9] 0.072 | IRAK-1-4 Inhibitor I 0.018 | ibrutinib 0.048 | [10] 0.034 | ralimetinib -0.011 | [11] 0.072 | [12] 0.019 | [13] 0.067 | pinometostat -0.002 | [14] 0.063 | [15] -0.013

FAAP100 (UniProt Q0VG06)
inactive: erlotinib 0.003 | [1] 0.019 | [2] 0.246 | [3] 0.037 | [4] 0.052 | [5] 0.17 | [6] -0.024 | [7] 0.023 | [8] -0.122 | [9] 0.004 | IRAK-1-4 Inhibitor I 0.026 | ibrutinib -0.247 | [10] -0.025 | ralimetinib -0.065 | [11] -0.085 | [12] -0.043 | [13] -0.05 | pinometostat 0.013 | [14] -0.097 | [15] 0.055

FADS1, A0A0A0MR51
inactive: erlotinib 0.016 | [1] -0.11 | [2] -0.049 | [3] -0.134 | [4] 0.09 | [5] 0.05 | [7] -0.008 | [8] -0.006 | [9] 0.002 | IRAK-1-4 Inhibitor I 0.085 | ibrutinib 0.015 | [10] -0.07 | ralimetinib 0.017 | [12] -0.044 | [13] 0.05 | pinometostat 0.027 | [14] -0.013 | [15] 0.003
active: [6] 0.231 | [11] 0.355

EXOC2 (UniProt Q96KP1)
Sequence of UniProt Q96KP1 (Q96KP1 whole entry, looked up): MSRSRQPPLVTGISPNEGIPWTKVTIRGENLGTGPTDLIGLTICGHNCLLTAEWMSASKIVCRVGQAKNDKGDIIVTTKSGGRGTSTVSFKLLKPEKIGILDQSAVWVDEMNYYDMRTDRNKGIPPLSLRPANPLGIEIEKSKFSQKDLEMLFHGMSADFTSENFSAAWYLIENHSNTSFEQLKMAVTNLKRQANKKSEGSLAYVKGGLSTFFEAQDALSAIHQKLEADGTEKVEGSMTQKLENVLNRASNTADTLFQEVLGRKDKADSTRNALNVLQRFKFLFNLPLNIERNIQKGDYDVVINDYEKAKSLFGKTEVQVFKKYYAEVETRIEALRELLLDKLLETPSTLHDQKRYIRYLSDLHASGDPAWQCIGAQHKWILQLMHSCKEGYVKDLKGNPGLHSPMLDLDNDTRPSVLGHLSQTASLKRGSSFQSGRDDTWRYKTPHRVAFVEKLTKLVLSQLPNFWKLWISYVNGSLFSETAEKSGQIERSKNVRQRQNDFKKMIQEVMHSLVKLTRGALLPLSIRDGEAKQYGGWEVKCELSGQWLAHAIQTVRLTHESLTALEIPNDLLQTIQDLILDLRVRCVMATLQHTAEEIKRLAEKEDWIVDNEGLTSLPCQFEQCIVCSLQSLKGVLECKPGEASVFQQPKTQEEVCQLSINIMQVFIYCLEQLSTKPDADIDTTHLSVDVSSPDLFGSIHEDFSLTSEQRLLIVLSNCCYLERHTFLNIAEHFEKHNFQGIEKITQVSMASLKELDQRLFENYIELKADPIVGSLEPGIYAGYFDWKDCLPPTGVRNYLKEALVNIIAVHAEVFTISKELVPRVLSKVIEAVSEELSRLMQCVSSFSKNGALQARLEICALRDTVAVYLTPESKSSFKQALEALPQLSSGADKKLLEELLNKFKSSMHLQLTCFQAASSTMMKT
active: [12] -0.43
inactive: erlotinib 0.07 | [1] 0.083 | [2] -0.027 | [3] -0.045 | [4] 0.05 | [5] 0.006 | [6] -0.013 | [7] 0.054 | [8] -0.014 | [9] -0.119 | IRAK-1-4 Inhibitor I -0.092 | ibrutinib -0.018 | [10] -0.048 | ralimetinib 0.08 | [11] -0.052 | [13] 0.027 | pinometostat 0.172 | [14] -0.216 | [15] 0.007

ELOC (UniProt Q15369)
Sequence of UniProt Q15369 (Q15369 whole entry, looked up): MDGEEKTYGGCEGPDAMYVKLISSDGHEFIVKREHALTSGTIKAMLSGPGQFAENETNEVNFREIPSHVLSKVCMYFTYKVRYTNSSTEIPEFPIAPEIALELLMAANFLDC
inactive: erlotinib -0.055 | [1] 0.124 | [2] 0.066 | [3] 0.017 | [4] 0.117 | [5] 0.048 | [6] 0.075 | [7] 0.009 | [8] -0.016 | [9] -0.024 | IRAK-1-4 Inhibitor I 0.017 | ibrutinib -0.011 | [10] -0.018 | ralimetinib -0.027 | [11] -0.07 | [12] -0.032 | [13] -0.042 | pinometostat 0.008 | [14] 0.002 | [15] 0.165
